Measurements reported in PMC5540273 (PLoS ONE, 2017).

What follows are compounds tested on RET.
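Also: kd values determined as follow-up on hits from a single-replicate KINOMEscan panel screen.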

| SMILES | Kd |
| --- | --- |
| O=c1cc(N2CCOCC2)nc2n(Cc3cccc(Cl)c3)ccn12 [GSK2296823] | > 10000 nM |
| Nc1n[nH]c2nnc(-c3ccccc3)cc12 [SB-517389] | > 10000 nM |
| Cl.O=S(=O)(c1cccc(F)c1)c1ccc(Nc2ncnc3cc(Br)sc23)cc1Cl [GSK306886] | > 10000 nM |
| COc1cc2c(Nc3cccc(NC(=O)c4ccccc4)c3)ncnc2cc1OCCCN1CCOCC1 [GSK223810] | 110 nM |

The compounds below were run on RIPK2.

| SMILES | Kd |
| --- | --- |
| Oc1ccc2ncnc(Nc3ccc(OCc4ccccc4)cc3)c2c1 [GI262866] | 8.1 nM |
| CCc1nc(-c2cccc(N(C)S(=O)(=O)c3ccccc3)c2)c(-c2ccnc(Nc3ccc(N4CCN(C(C)=O)CC4)nc3)n2)s1 [GSK1645895] | 130 nM |
| O=C(Nc1ccccc1)Nc1ccc(Oc2ccc3nccn3n2)cc1 | > 10000 nM |
| COc1cc2ncnc(Nc3ccc(OCc4ccccc4Br)c(Cl)c3)c2cc1OC.Cl [GI261590] | 410 nM |
